Source: PubChem (National Center for Advancing Translational Sciences (NCATS))
FBPA Giardia inh = Giardia lamblia aldolase inhibition. A8B2U2. purified Giardia FBPA. Potency, µM (doses to about 59.6 µM), usual class: inhibitors. 290,000 tested, 0.71% active. AID 2451; further: nearly all actives have a fitted effect of over 55% in size
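40 nM FBPA preincubated 10 min at RT with compound (up to 57.5 uM final), then substrate plus GAPDH/TPI/NAD/arsenate coupling and diaphorase/resazurin added. Fluorescence read after 20 min at RT, 525/598 nm.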
RE007 growth inh = less growth of the S. pombe RE007 Vpr strain | S. pombe RE007 Vpr strain, BacTiter-Glo ATP luminescence, 24 h | 360,000 tested, 0.21% active | Potency, µM (titrated, usually from 92.2 µM), most hits filed as inhibitors; active means well fitted falling curve with a large enough effect; inconclusive means small, poorly fitted or top-dose-only effect; inactive means no such curve, though single readings can be large or run the other way; further: nearly all actives have a fitted effect of over 50% in size
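Fission yeast strain RE007, carrying one chromosomally integrated HIV-1 vpr copy, was seeded at OD 0.01 in PMG+AL medium with 23 nL pinned compound. After 24 h at 30 °C and 99% humidity, viability was read by BacTiter-Glo luminescence.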
Tb PYK inh = blocks Trypanosoma brucei pyruvate kinase | Q57TT1 | AID 624173 | Potency, µM (titrated, usually from 76.8 µM), actives largely listed as inhibitors | TbPYK enzyme, Kinase-Glo Plus ATP luminescence, 45 min | 410,000 tested, 0.12% active; further: nearly all actives have a fitted effect of over 50% in size
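Luminescent Kinase-Glo Plus end-point after 45 min room-temperature reaction of T. brucei pyruvate kinase started with 130 uM ADP (final). Buffer TEA 50 mM pH 7.2 with KCl, MgCl2, BSA, Tween-20; titration-based qHTS with fitted concentration-effect curves.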
CHX counter = counter-screen for Shiga toxin inhibitors: cycloheximide protein synthesis inhibition; cell reporter, cycloheximide protein synthesis inhibition counterscreen; max response, %; 300,000 tested, 12% active; AID 2314; in the data active means max response mostly above about 13%, no sharp cut-off; inactive means mostly below about 14%; further: read at 38.3 µM for the half of the compounds with a filed dose
Shiga toxin inh = blocks Shiga toxin action in Vero cells; AID 2315; Vero cells, Shiga toxin protein synthesis inhibition reporter; inhibition, % at 38.7 µM; 290,000 tested, 9.2% active; in the data active means inhibition mostly above about 28%, no sharp cut-off; inactive means mostly below about 43%
LmPK inh = blocks Leishmania mexicana pyruvate kinase activity; Q27686; purified LmPK, Kinase-Glo ATP luminescence, 1 h; Potency, µM (highest dose often 57.5 µM), actives largely listed as inhibitors; 290,000 tested, 0.37% active; AID 1721
Target sequence (Q27686 whole entry, looked up): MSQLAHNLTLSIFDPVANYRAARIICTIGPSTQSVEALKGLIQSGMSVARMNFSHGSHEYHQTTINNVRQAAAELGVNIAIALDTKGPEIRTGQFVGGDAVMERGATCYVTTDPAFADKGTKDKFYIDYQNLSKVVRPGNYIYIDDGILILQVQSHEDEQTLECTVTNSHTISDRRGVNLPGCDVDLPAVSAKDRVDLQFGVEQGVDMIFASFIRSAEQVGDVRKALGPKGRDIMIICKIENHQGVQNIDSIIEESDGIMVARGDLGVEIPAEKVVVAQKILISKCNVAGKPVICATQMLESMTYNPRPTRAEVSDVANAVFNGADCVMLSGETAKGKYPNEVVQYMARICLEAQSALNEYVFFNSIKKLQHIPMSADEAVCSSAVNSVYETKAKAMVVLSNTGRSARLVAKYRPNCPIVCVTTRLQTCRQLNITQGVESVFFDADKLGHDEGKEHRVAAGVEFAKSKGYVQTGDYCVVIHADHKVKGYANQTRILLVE
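0.1 nM LmPK, 0.5 mM PEP, 0.1 mM ADP; 50 mM imidazole pH 7.2, 7 mM MgCl2, 50 mM KCl; 1 h RT. Kinase-Glo luminescence readout, normalized to no-enzyme (full inhibition) and uninhibited wells.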
A number is an active result; . = inactive; ? = inconclusive; / = no result shown; [ ] = another dose, or the depositor's remark. The sample as a whole holds a higher share of hits than the screen did. Unless noted, the call rests on the fitted dose curve; in most records, active means well fitted curve in the direction sought with a large enough effect; inconclusive means small, poorly fitted or top-dose-only effect, or another doubt; inactive means no such curve, though single readings can be large; an effect the other way counts as inactive or inconclusive.

SMILES | FBPA Giardia inh | RE007 growth inh | Tb PYK inh | CHX counter | Shiga toxin inh | LmPK inh
COc1ccc(C(C#N)=Cc2cccc(OC)c2OC)cc1 | / | . | . | / | / | /
Cc1cc(/C=N/n2c(COc3ccccc3C)nc3ccccc3c2=O)c(O)c([N+](=O)[O-])c1 | . | . | . | 62 | 57 | .
Cn1cnc(S(=O)(=O)N2CCC(C(=O)N3CCN(c4ccc(Cl)cc4)CC3)CC2)c1 | / | / | . | / | / | /
COc1ccc(O)c(C(=O)C2c3ccccc3C(=O)N2c2ccc(C)cc2)c1 (stereo unspecified) | ? | . | ? | 44 | 81 | .
Cc1cc(C)nc(CCNC(=O)c2cc(COc3ccccc3)on2)n1 | / | . | . | 36 | 56 | .
NC(=O)c1c(NC(=O)c2cccnc2)sc2c1CCCC2 | . | . | . | . | 73 | .
O=C(NC1C=CS(=O)(=O)C1)c1sc2ccccc2c1Cl (stereo unspecified) | . | . | . | 17 | . | .
Cc1ccc(-c2nc3sc(CCNS(=O)(=O)c4cc(F)ccc4F)c(C)n3n2)cc1 | / | / | . | / | / | /
Cc1ccc(S(=O)(=O)NCC2(c3ccccc3)CCN(C)CC2)cc1 | . | . | . | . | . | .
Cc1cc(NC(=O)c2ccc(Cl)cc2)cc(C)c1OCC(=O)N1CCOCC1 | / | . | . | 33 | 77 | .
COCCCNC(=S)N/N=C/c1ccccc1O | . | . | . | 44 | 52 | .
COCC1CCN(C(=O)c2cc(COc3ccc(OC)c4ccccc34)on2)C1 (stereo unspecified) | / | . | . | / | / | /
CCC(C)NC(=O)c1cn(-c2cccc(C)n2)cn1 (stereo unspecified) | . | . | . | 20 | 53 | .
CC1CCc2nc(NC(=O)c3ccc(N4C(=O)CCC4=O)cc3)sc2C1 (stereo unspecified) | / | . | . | 13 | 35 | .
COc1ccc(/C=C/c2ccc3ccccc3[n+]2C)cc1OC | . | . | . | 44 | 71 | .
CCCCN(C(=O)c1ccccc1Cl)C(CC(C)C)c1nc2ccccc2[nH]1 (stereo unspecified) | / | . | . | / | / | /
COc1cccc(C2=CC(c3ccc(C)cc3)n3ncnc3N2)c1 (stereo unspecified) | . | / | / | . | . | .
CCCN1C(=O)c2cc(C(=O)NC3CCCCCC3)ccc2C1O (stereo unspecified) | . | . | . | 34 | 41 | .
CCC(=O)Nc1cccc2cccnc12 | . | . | . | . | . | .
COCCNC(=O)COC(=O)/C=C/c1cnc2ccccc2n1 | . | . | . | . | . | .
Cc1ccc(C2=N/C(=C\N3CCCCC3)C(=O)O2)cc1 | . | . | . | 73.4 | 142.8 | .
O=c1[nH][nH]c(-c2ccccc2)c1-c1ccccc1 | / | . | . | / | / | /
Cc1ccc(C(=O)C2CN(C)CC2C(=O)c2ccc(C)cc2)cc1 (stereo unspecified) | . | . | . | 23.2 | 38.8 | .
Cc1ccc(S(=O)(=O)NNC(=O)c2ccc3ccccc3n2)cc1 | ? | . | . | . | . | .
Oc1ccc(O)c(Cc2nc3ccccc3s2)c1 | . | . | . | 32.4 | 43.4 | .
SMILES | FBPA Giardia inh | RE007 growth inh | Tb PYK inh | CHX counter | Shiga toxin inh | LmPK inh
CC(=O)NC12CC3CC(C1)CC(C(=O)OCC(=O)NC(=O)c1cccn1C)(C3)C2 | . | . | . | 20 | . | .
Cc1ccc(NC(=O)C2COc3ccccc3O2)cc1 (stereo unspecified) | . | . | . | 35 | 105 | .
O=C(Cn1cnc2ccccc2c1=O)c1ccc(OC(F)F)cc1 | . | . | . | 34.4 | 57.1 | .
FC(F)(F)c1ccccc1-c1ccc2ncnc(NC3CC3)c2c1 | . | / | / | / | / | /
CC(=O)c1ccc(N2CCN(C(=O)C(=O)c3c(C)[nH]c4ccccc34)CC2)cc1 | . | . | . | 15 | . | .
Cc1ccc(OCC(O)CNCc2ccc(F)cc2)cc1 (stereo unspecified) | . | . | . | . | . | .
COc1ccc(/C=C/C2=NC(=C\N(C)C)/C(=O)O2)cc1 | . | . | . | 43.4 | 107.0 | .
Cc1cc(NC(=O)CSc2ccc(-c3nc4cc(C)c(C)cc4[nH]3)cn2)no1 | . | . | . | 38 | 60 | .
Cc1cccc(/N=C/c2c(O)ccc3oc4c(c23)CCCC4)n1 | . | . | . | . | . | .
CCCCn1c(N)c(N(CC(C)C)C(=O)c2cccs2)c(=O)[nH]c1=O | / | . | . | / | / | /
O=C(Nc1cccn(Cc2ccc(F)cc2)c1=O)NC1CCCCC1 | . | . | . | . | . | .
COc1ccc(CCNC(=O)Cn2cc(C(=O)c3ccc(Cl)cc3)c(=O)c3ccc(C)nc32)cc1OC | / | / | . | / | / | /
COc1ccccc1Nc1nc(N)nc(CSC(=S)N2CCCCC2C)n1 (stereo unspecified) | . | . | . | 43 | 43 | .
COc1ccc(OC)c2c1C(=O)C(Cl)=C(Cl)C2=O | 1.3µM | ? | 2.8µM | 15 | . | .
CC(C)=CC(=O)Nc1nnc(-c2ccccc2C)s1 | . | . | . | 28.1 | 76.9 | .
COc1cccc(C2=NN(C(C)=O)C(c3cccs3)C2)c1 (stereo unspecified) | . | . | . | 20.9 | . | .
COC1CCCN(C(=O)c2ccc3oc(Cc4ccc(Cl)cc4)nc3c2)C1 (stereo unspecified) | / | . | . | . | . | .
Oc1ccc(Nc2ncnc3c2oc2ccccc23)cc1 | . | / | . | 40.5 | 32.9 | .
CCOC(=O)CSc1nc(C)c2cccc(C)c2n1 | . | . | . | . | . | .
COc1ccc(-c2cnn3cc(-c4cccc(Cl)c4)cnc23)cc1 | . | . | . | . | . | .
COCCCNC(=S)Nc1ccc(CC(=O)O)cc1 | . | . | . | . | . | .
CCc1nc(SC)ncc1C(=O)NCc1cccc(Br)c1 | / | / | . | / | / | /
COCCNC(=O)C1(C)CCCN(C(=O)c2c(F)ccc(C)c2F)C1 (stereo unspecified) | / | . | . | / | / | /
Cc1ccc(NC(=O)C2(c3cccs3)CCOCC2)cc1C | . | . | . | . | . | .
COc1c(/C=N/NS(=O)(=O)c2ccc(C)cc2)c(CCN(C)C(C)=O)cc2c1OCO2 | . | . | . | . | . | .
SMILES | FBPA Giardia inh | RE007 growth inh | Tb PYK inh | CHX counter | Shiga toxin inh | LmPK inh
COc1ccc2c(c1)c(N1CCCC1=O)c(C(=O)Nc1cc(C)c(Cl)cc1OC)n2C | / | / | . | / | / | /
CC(OC(=O)CNC(=O)c1ccccc1F)C(=O)Nc1nc(-c2ccccc2)cs1 (stereo unspecified) | . | . | . | 66 | 101 | .
COc1ccc2[nH]c(CN3CCC(CO)(CCOc4ccccc4)CC3)c(C)c2c1 | . | . | . | . | . | .
Cc1nc2cc(C)c(C)cc2s1 | . | . | . | 22 | . | .
Cc1ccc2oc(-c3cccc(NC(=O)c4ccc(Br)o4)c3C)nc2c1 | . | . | . | 66 | 70 | .
Cc1ccc(NC(=O)Cc2noc3ccccc23)nc1 | . | . | . | 23 | 59 | .
CCc1cc(C(=O)N2CCN(c3ccccc3)CC2)no1 | / | / | . | / | / | /
CC(=O)c1c(C)[nH]c(C(=O)OCc2ccccc2F)c1C | . | . | . | 46 | 95 | .
CC(=O)Nc1cccc(-c2cc(C)c3cc4c(cc3n2)OCO4)c1 | . | . | . | 36.7 | 109.0 | .
CC(C)(O)c1[nH]c2cc(C(F)(F)F)ccc2c1C(C)(C)O | . | . | . | . | 37 | .
